IEC-6 tox-1: counter-screen for KLF5 inhibitors: cytotoxicity in IEC-6 cells | inhibition, % at 5 µM | IEC-6 cytotoxicity, luminescence viability | 290,000 compounds, 0.78% hits; in the data active means inhibition above about 22%;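 further: 0% = plate median of test compound wells and 100% = cytotoxic reference compound wells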
BaF3 tox: reduces parental Ba/F3 cell viability, JAK2V617F counter-screen; inhibition, % at 5.6 µM; 220,000 compounds, 1.1% hits; CellTiter-Glo ATP luminescence;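 active means inhibition above a per-campaign cutoff, the mean inhibition of all tested compounds plus 3 SD, cut at about 27% in these data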;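 further: 0% = DMSO wells and 100% = JAK Inhibitor I control wells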
aSyn UTR inh: 5' untranslated region of α-synuclein, MLPCN primary screen; alpha-synuclein 5'UTR reporter, inhibitor activity; inhibition, % (tested at 7.5 µM); 300,000 compounds, 0.82% hits; AID 1813; in the data active means inhibition above about 60%;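 further: H4 neuroglioblastoma cells stably carrying SNCA 5'UTR luciferase fusion; 0% = DMSO wells and 100% = positive control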
KLF5 inhibitor: kruppel-like factor 5 inhibition; DLD-1 KLF5 promoter-luciferase reporter, luminescence; 290,000 compounds, 0.23% hits; AID 1700; inhibition, % at 5 µM;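 active means inhibition above a per-plate limit of that plate's mean compound inhibition plus 3 SD, cut at about 60% in these data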;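 further: 0% = DMSO wells and 100% = LY294002 at 200 µM; higher means less KLF5 promoter-driven luciferase light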
APP 5UTR inh: APP translation inhibition; SH-SY5Y APP 5'UTR-luciferase reporter, luminescence; inhibition, % at 2 µM; 190,000 compounds, 0.82% hits;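 active means inhibition above a set limit, derived from the sample mean plus 3 SD, cut at about 45% in these data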
Ba/F3 V617F tox: loss of viability in JAK2V617F-driven Ba/F3 cells; Ba/F3 EpoR-JAK2V617F viability, ATP luminescence; inhibition, % at 5.6 µM; 220,000 compounds, 1.1% hits;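 active means inhibition above the campaign mean plus 3 SD over all tested compounds, cut at about 24% in these data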;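 further: cytokine-independent growth of Ba/F3 cells driven by EpoR plus mutant JAK2; 0% = DMSO-treated cells and 100% = JAK inhibitor I control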
KLF5 confirm: confirmation of KLF5 inhibitors. shares compounds with KLF5 inhibitor. 610 compounds, 79% hits. inhibition, % at 4 µM. DLD-1 KLF5 promoter firefly luciferase reporter, luminescence;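 active means inhibition above a set limit taken from the earlier primary screen, cut at about 63% in these data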;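 further: 0% = DMSO wells and 100% = LY294002 at 200 µM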
IEC-6 tox-2: rat IEC-6 cytotoxicity, KLF5 inhibitor counter-screen | shares compounds with KLF5 inhibitor | IEC-6 rat intestinal cells, viability luminescence | inhibition, % at 4 µM | 610 compounds, 56% hits | AID 1905; in the data active means inhibition above about 23%;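 further: cells exposed to compounds for 48 hours before viability read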
* = called active by the depositor; / = not tested or not shown. An excerpt weighted towards active compounds, which were near 2.2% of everything screened.

SMILES	IEC-6 tox-1	BaF3 tox	aSyn UTR inh	KLF5 inhibitor	APP 5UTR inh	Ba/F3 V617F tox	KLF5 confirm	IEC-6 tox-2
O=C(N/N=C/c1cc(Cl)cc(Cl)c1O)c1ccncc1	19.3	-4.0	23.6	77.2*	/	2.4	35.3	7.1
C[C@@H]1C=CC(=O)O[C@@H]1c1ccc(C(F)(F)F)cc1	6.4	/	-60.4	61.8*	/	/	38.0	13.7
CCOc1ccc(NC(=S)NC(=O)c2cccnc2)c([N+](=O)[O-])c1	-4.7	/	-44.7	-8.2	/	/	/	/
Cc1ccn2c(NC3CCCC3)c(-c3ccccn3)nc2c1	1.8	6.8	-46.8	-48.5	1.4	3.2	/	/
Cc1cc(Br)cc(/C=N/NC(=O)c2ccc3c(c2)OCO3)c1O	16.3	/	7.8	70.5*	/	/	60.6	15.0
Nc1ccc(-c2cnc(-c3ccc(N)cc3)nc2)cc1	6.2	11.7	-34.2	-59.1	-126.0	8.9	/	/
Oc1[nH]c2ccccc2c1N=NC(=S)N1CCOCC1	48.4*	58.8*	53.4	67.6*	/	54.5*	88.8*	48.3*
Cc1ccc(C(=O)N2c3ccccc3OCC2C)cc1 (centres undefined)	-7.1	/	3.1	4.7	/	/	/	/
CC(=O)N(Cc1ccccc1)c1c(N)nc(N)[nH]c1=O	/	/	-2.9	/	/	/	/	/
O=C(Nc1cccc(C(=O)O)c1)Nc1ccc2c(c1)OCO2	1.9	/	99.4*	95.5*	/	/	89.0*	5.1
CN(/N=C/c1cccnc1)c1cnc2ccccc2n1	10.1	8.3	-139.2	-62.7	-170.4	0.9	/	/
O=[N+]([O-])c1ccc(O)c(/C=N/Nc2ccc(Cl)nn2)c1	-8.8	8.9	100.1*	67.0*	6.6	-0.3	76.2*	37.9*
O=C(Nc1ccc(N2CCN(C(=O)c3cccs3)CC2)cc1)c1ccco1	-0.2	/	-11.1	-9.2	/	/	/	/
CCCC(=O)NC(c1ccc(OC)cc1)c1ccc2cccnc2c1O (centres undefined)	37.9*	66.1*	129.2*	90.3*	81.6*	54.1*	96.2*	91.7*
Cc1cc(C(=O)COC(=O)c2ccccc2O)c(C)n1Cc1cccs1	-2.6	2.3	92.7*	80.7*	-7.6	-3.1	78.2*	-9.8
O=C(CNS(=O)(=O)c1ccc(Br)cc1)NCc1ccncc1	-0.6	/	12.1	-30.7	/	/	/	/
N/C(=N\OC(=O)c1ccc(Cl)cc1Cl)c1ccccn1	13.7	22.1	88.8*	95.4*	-32.2	14.3	46.3	3.4
Cc1ccc(C(=O)NC2CCN(S(=O)(=O)c3ccccc3)CC2)cc1	-6.7	4.0	32.1	-4.0	-10.8	-3.2	/	/
CCCCNC(=O)C1CCC(CNc2nc(=S)[nH]c3ccccc23)CC1 (centres undefined)	-3.7	5.2	26.8	-1.4	-0.9	1.8	/	/
Cn1cccc1-c1cc(C(=O)N/N=C/c2cc(Br)ccc2O)[nH]n1	12.2	/	70.5*	65.3*	/	/	78.8*	-2.2
O=C1C(=O)N(c2nccs2)C(c2ccccc2)/C1=C(\O)c1ccc2c(c1)OCCO2 (centres undefined)	-1.8	/	56.0	73.7*	/	/	53.7	8.3
O=C(Nc1nc(-c2ccccn2)cs1)C1CC1	2.5	3.3	-110.7	-37.5	-2.9	-0.9	/	/
COc1cc(C(C)=O)ccc1OCC(=O)N(CCC1=CCCCC1)c1c(N)n(Cc2ccccc2)c(=O)[nH]c1=O	/	/	13.8	/	/	/	/	/
O=Cc1ccc(O)c2ncccc12	100.3*	53.1*	62.8*	81.7*	/	7.6	59.8	29.3*
O=C(Nc1ccccc1Cl)C1CCCN(c2ncnc3c2nc2n3CCCCC2)C1 (centres undefined)	-8.8	/	5.0	-14.8	/	/	/	/
Cc1ccc(-n2c(-c3ccc(Br)cc3)c[n+]3c2CCc2ccc4cccnc4c2-3)cc1	56.5*	91.3*	85.9*	68.6*	2.6	97.0*	111.5*	50.4*
Cc1ccc(NC(=O)c2cc(C)n(-c3cccc(C)c3)c2C)cc1	-4.7	-0.7	-61.9	77.5*	-62.8	0.8	88.6*	-1.0
COC(=O)c1ccc2nc(Nc3nc4ccc(F)cc4s3)sc2c1	0.3	2.4	75.1*	94.5*	42.5	-2.3	101.2*	16.4
CC(C)c1nnc(NC(=O)c2nc(S(=O)(=O)Cc3ccccc3F)ncc2Cl)s1	18.2	/	-72.1	-2.0	/	/	/	/
COc1ccc(Cl)cc1NC(=O)C(OC)c1ccccc1 (centres undefined)	2.0	1.6	-7.7	6.1	1.1	1.7	/	/

High-throughput results as filed in PubChem.
